What all share (test): PBM binding z-score (relative to random genomic background probes); higher = stronger binding; sequences stand for … in GC…GCGATTGACAGCGTAGAATGAAGG
For assay [1], the system named is FXR:RXRa (NR concentration 270 nM, RXRa partner concentration 90 nM). In short, it runs like this: (§1)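 Custom Agilent 4×180K protein-binding microarrays carried double-stranded probes. Their 34-nt variable regions held direct-repeat seeds, single-nucleotide variants, half-site ablations and random human genomic background sequences. Arrays were incubated 1 h with ligand-free nuclear receptor dimers in PBS pH 7.4, 2% milk, 0.02% Triton X-100, 1 mM DTT, 0.2 mg/mL BSA and 0.4 mg/ml salmon testes DNA. Antibodies against each partner (one per run) detected binding, and scanned fluorescence was regression-normalized. Binding z-scores use random background probes as reference.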

For assay [2], the system named is LXRa:RXRa (NR concentration 270 nM, RXRa partner concentration 90 nM). In short, it runs like this: as §1
Assay [3] deals with LXRa homodimer (NR concentration 270 nM). In a few lines:
as §1

In assay [4] the test system is LXRb:RXRa (NR concentration 270 nM, RXRa partner concentration 90 nM). In a few lines:
as §1

Assay [5] deals with LXRb homodimer (NR concentration 270 nM). In a few lines:
as §1

Assay [6] deals with PPARa:RXRa (NR concentration 270 nM, RXRa partner concentration 90 nM). In short, it runs like this: as §1
The test system of assay [7] is PPARg:RXRa (NR concentration 180 nM, RXRa partner concentration 90 nM). In short, it runs like this:
as §1

In assay [8] the test system is PPARg:RXRa 270nM:90nM, anti-RXR (NR concentration 270 nM, RXRa partner concentration 90 nM). In short, it runs like this: as §1
The test system of assay [9] is PPARg:RXRa 30nM:10nM, anti-RXR (NR concentration 30 nM, RXRa partner concentration 10 nM). In a few lines: as §1
Assay [10] relates to PPARg:RXRa 90nM:30nM, anti-RXR (NR concentration 90 nM, RXRa partner concentration 30 nM). In short, it runs like this:
as §1

Assay [11] concerns PPARg:RXRa DBDmut IVT, anti-RXR (DBD mutation: RXRa K156A/R161A, NR concentration 270 nM, RXRa partner concentration 90 nM). In short, it runs like this:
as §1

Assay [12] concerns PPARg:RXRa IVT, anti-PPARg (NR concentration 270 nM, RXRa partner concentration 90 nM). In short, it runs like this: as §1
Assay [13] relates to PPARg DBDmut:RXRa IVT, anti-PPARg (DBD mutation: PPARg1 K132A/R137A, NR concentration 270 nM, RXRa partner concentration 90 nM). In a few lines:
as §1

Assay [14] relates to PPARg DBDmut IVT, anti-PPARg (DBD mutation: PPARg1 K132A/R137A, NR concentration 270 nM). In short, it runs like this: as §1
The test system of assay [15] is PPARg homodimer (NR concentration 180 nM). In a few lines:
as §1

For assay [16], the system named is PXR:RXRa (NR concentration 270 nM, RXRa partner concentration 90 nM). In short, it runs like this: as §1
The subject of assay [17] is PXR homodimer (NR concentration 270 nM). In a few lines:
as §1

Assay [18] deals with RARa:RXR (NR concentration 270 nM, RXRa partner concentration 90 nM). In short, it runs like this:
as §1

Assay [19] deals with RARa homodimer (NR concentration 270 nM). In a few lines: as §1
Assay [20] has as its system RARb:RXRa (NR concentration 270 nM, RXRa partner concentration 90 nM). In a few lines: as §1

Among the data in the supplement of paper PMC6555819 are PBM binding z-score values, retold here.

For CTACCAAGGTGAACAAGGTCGTGGATTACTATTC, the PBM binding z-score in assay [1] is 1.7; in assay [2] it was 1.56; in assay [3], -0.154; in [4] it was 1.73; in assay [5], -0.448; in [6], 2.96. The PBM binding z-score in assay [7] was 1.5; in assay [8], 1.61; in assay [9] it was 0.053; in assay [10], 0.918; in assay [11], 2.25; in [12] it was 3.01. In addition, the PBM binding z-score in assay [13] was 1.26; in [14], -0.0966; in assay [15], 1.98; in assay [16], 2.46; in assay [17], 0.298; in [18], 2.92. Besides, the PBM binding z-score in assay [19] turned out to be 0.0898; in assay [20], 2.45.

On to GCGACTGGTGCAAAGCAGGTTACCATAAGGTTGG, for which the PBM binding z-score in assay [1] was -0.455; in [2], -0.431; in [3], -0.586; in assay [4], -0.35; in assay [5], -0.861; in assay [6], 0.293. Besides, the PBM binding z-score in assay [7] was 0.344; in [8] it was -0.0216; in [9] it was -0.591; in assay [10], -0.439; in assay [11], -0.384; in assay [12], 0.329. For the same sequence, the PBM binding z-score was -0.718 in assay [13]; -1.22 in assay [14]; -0.73 in assay [15]; -0.0682 in assay [16]; -0.682 in assay [17]; 0.163 in [18]. Moreover, the figures for the PBM binding z-score in assay [19] and in [20] were -1.27 and -0.0547, respectively.

Turning to CAGCCTAGGTCAAGGCCAGTATAGGAGGAACGTT, the PBM binding z-score was 3.62 in assay [1]; 2.26 in [2]; -0.0783 in assay [3]; 1.7 in assay [4]; -0.501 in assay [5]; 3.45 in assay [6]. Further, the PBM binding z-score is 2.15 in assay [7]; 2.23 in [8]; 0.352 in assay [9]; 1.18 in assay [10]; 2.48 in assay [11]; 2.33 in assay [12]. The PBM binding z-score is -0.75 in assay [13]; -0.631 in [14]; 0.784 in assay [15]; 1.3 in assay [16]; -0.176 in assay [17]; 1.93 in assay [18]. The PBM binding z-score in [19] was -0.377; in assay [20] it was 4.07.

For the sequence ATATGTAGGTTAAGGGTCGTTCAGGTTGGTTCGC, the PBM binding z-score in assay [1] was 2.74; in assay [2] it was 2.85; in [3], 1.23; in assay [4], 2.85; in [5], 0.845; in [6] it was 6.01. For the same sequence, the PBM binding z-score in assay [7] was found to be 10.9; in assay [8] it was 9.42; in [9], 10.4; in assay [10] it was 11; in assay [11], 7.55; in [12], 7.66. Moreover, the PBM binding z-score in assay [13] amounted to 3.39; in [14] it was 1.59; in assay [15] it was 2.62; in assay [16] it was 3.64; in [17] it was 2.22; in assay [18], 3.78. Moreover, the PBM binding z-score in assay [19] was 2.01; in assay [20], 2.33.

For the sequence TATCGGAGGACACGAAGGTCAGAGCTTTCCAGAG, the PBM binding z-score is 1.17 in assay [1]; 1.65 in assay [2]; 1.08 in assay [3]; 1.14 in assay [4]; -0.0992 in assay [5]; 1.88 in [6]. Also, the PBM binding z-score was 0.951 in assay [7]; 1.18 in assay [8]; 0.288 in assay [9]; 0.613 in assay [10]; 0.135 in [11]; 1.54 in assay [12]. Also, the PBM binding z-score is -0.485 in [13]; -0.6 in assay [14]; 1.67 in assay [15]; 1.9 in assay [16]; 1.2 in assay [17]; 2.05 in [18]. The PBM binding z-score amounted to 0.593 in assay [19] and 3.22 in assay [20].

In the case of CGTCCAAGGTCAGAGAGGTCAATGAATGCCGAGT, the PBM binding z-score in assay [1] was 6.53; in [2], 5.92; in assay [3] it was 4.51; in assay [4], 5.64; in assay [5], 0.884; in [6], 5.36. The PBM binding z-score came to 3.79 in assay [7]; 4.67 in assay [8]; 1.52 in [9]; 3.58 in assay [10]; 3.1 in assay [11]; 3.52 in assay [12]. The PBM binding z-score was -0.295 in [13]; -0.854 in assay [14]; 5.37 in [15]; 6.76 in [16]; 13.7 in assay [17]; 6.55 in assay [18]. The PBM binding z-score turned out to be 3.02 in [19] and 5.17 in [20].
